In the supplement of paper PMC3334620:
The full ranking holds about 33,000 sequences; the median of “E-score (-0.5 to 0.5)” is about -0.054, and the highest 2% start at about 0.39. The entries come from a sample that favours the highest values as a whole.

What follows are sequences tested against Ylr278c (UniProt Q05854) (assay: PBM E-score (8-mer binding enrichment) (E-score (-0.5 to 0.5)); higher = stronger / more preferred TF binding). Details: protein concentration: 200 nM; construct: GST-DNA-binding domain.
Chain of UniProt Q05854 (Q05854 whole entry, the tested form may be a part): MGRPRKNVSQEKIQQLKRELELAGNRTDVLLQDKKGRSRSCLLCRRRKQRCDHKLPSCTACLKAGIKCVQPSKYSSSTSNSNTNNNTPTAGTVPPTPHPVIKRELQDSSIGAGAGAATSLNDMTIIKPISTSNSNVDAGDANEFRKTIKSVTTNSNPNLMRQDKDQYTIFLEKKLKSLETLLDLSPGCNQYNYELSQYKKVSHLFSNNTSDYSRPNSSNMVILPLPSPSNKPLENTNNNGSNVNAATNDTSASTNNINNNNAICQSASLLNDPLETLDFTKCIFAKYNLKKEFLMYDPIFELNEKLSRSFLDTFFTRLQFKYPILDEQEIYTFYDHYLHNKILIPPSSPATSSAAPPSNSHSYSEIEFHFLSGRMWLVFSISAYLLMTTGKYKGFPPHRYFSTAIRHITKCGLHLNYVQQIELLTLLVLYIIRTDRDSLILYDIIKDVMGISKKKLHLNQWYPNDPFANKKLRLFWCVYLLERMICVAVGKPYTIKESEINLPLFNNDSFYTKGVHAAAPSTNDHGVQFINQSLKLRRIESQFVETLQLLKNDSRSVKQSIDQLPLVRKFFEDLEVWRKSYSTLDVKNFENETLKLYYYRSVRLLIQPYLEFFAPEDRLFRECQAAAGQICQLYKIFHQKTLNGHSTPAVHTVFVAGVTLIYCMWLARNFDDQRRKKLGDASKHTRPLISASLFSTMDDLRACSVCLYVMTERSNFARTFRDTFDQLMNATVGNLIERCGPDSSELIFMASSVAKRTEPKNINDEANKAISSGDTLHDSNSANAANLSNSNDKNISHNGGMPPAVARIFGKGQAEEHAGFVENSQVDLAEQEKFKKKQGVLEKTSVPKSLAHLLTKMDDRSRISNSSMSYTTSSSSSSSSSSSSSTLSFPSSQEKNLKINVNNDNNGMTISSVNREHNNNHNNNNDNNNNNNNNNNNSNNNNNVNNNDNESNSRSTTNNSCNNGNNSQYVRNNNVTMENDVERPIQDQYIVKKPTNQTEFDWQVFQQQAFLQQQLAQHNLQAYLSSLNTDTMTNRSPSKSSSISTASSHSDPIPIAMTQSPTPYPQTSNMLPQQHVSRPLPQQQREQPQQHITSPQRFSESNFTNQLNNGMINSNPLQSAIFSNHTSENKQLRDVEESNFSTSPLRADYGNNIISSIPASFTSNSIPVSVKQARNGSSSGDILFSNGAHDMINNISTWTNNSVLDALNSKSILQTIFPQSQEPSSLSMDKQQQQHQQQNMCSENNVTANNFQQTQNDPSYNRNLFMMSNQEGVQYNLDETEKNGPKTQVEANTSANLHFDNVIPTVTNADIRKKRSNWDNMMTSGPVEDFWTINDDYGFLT
Description: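 Universal 'all 10-mer' protein binding microarrays (Agilent AMADID 015681) probed with GST-tagged S. cerevisiae TFs (full-length or DBD) made by in vitro transcription/translation (PURExpress), about 100-200 nM. Bound TF was detected with fluorescent anti-GST. Each ungapped 8-mer (which stands for itself and its reverse complement) is scored by the PBM enrichment score (E-score), a modified Wilcoxon-Mann-Whitney statistic from -0.5 to +0.5, computed with the Universal PBM Analysis Suite. Scale: above 0.35 generally sequence-specific binding.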

Sequence | PBM E-score
CCAGAGCG | -0.00204
CCGATCCA | 0.208
CACGCGGA | 0.379
AATCCCCG | 0.398
ACCAGTCA | -0.036
CTGATCTC | -0.0675
CGGAGTTA | 0.493
ACACCGGA | 0.416
GTACCGGA | 0.415
GAGGCCGA | 0.217
GATCCGAC | 0.285
AACTCCGG | 0.497
AATTCGGA | 0.449
ATCCGTAC | 0.112
AATTCAGG | 0.127
CATCGGCG | 0.304
GTATCGAA | -0.103
ACCGCCGG | 0.403
ATCCCGGA | 0.44
GCCGGAAC | 0.432
ATCCGTGC | 0.125
CCGGAAAC | 0.404
AGGACAAC | -0.163
CTGTCGGC | 0.35
AGCTTACG | -0.143

Sequence | PBM E-score
CCCTCTAG | -0.311
ACTAGAAG | -0.121
CAGGGCCG | 0.181
CGTTGGAA | -0.0729
ATTTCCTG | 0.0615
TAGGTAAA | -0.0912
CTCCGAGC | 0.439
CCCGGACG | 0.273
ACGAAAGA | -0.0168
AATGCCGT | 0.381
ATTGCTCC | 0.256
CCCCGGGC | 0.342
CTCGGACA | 0.435
ACGACACC | 0.0263
GATGACGC | -0.146
CGGAGTCA | 0.457
CGGATGTA | 0.307
ACGATGAG | -0.0386
AAGTCGCT | -0.163
CACCTCCG | 0.425
ATCCAGAT | -0.146
ACCAGGGC | -0.178
GTGCAACA | -0.184
GACTCCGA | 0.467
CTATCGTA | -0.18

Sequence | PBM E-score
ACCCTTCG | 0.0769
ATCCGGAG | 0.486
ATAGAGAC | -0.248
CCAGTCCA | -0.17
CATTCCGC | 0.32
AAGGAGTG | -0.179
CGGAGGAC | 0.423
ATCGGATA | 0.393
ATCCGACG | 0.367
ACGGAAGA | 0.169
GTCCAAGA | -0.185
GGCCGATA | 0.3
CTCCGAAA | 0.477
ACGGAGTG | 0.401
ACCTCATA | -0.101
AGGACCCG | 0.158
CACTACGG | 0.201
GAGTTCCC | 0.0904
CTCGCGTC | 0.0578
ACTGAGAG | -0.25
TCCCGGCA | 0.333
ACTGCCCA | -0.151
CAACTCCG | 0.486
CTCACGGA | 0.264
GGAATTCC | 0.441

Sequence | PBM E-score
ACATCGGA | 0.377
ATGGAGAA | 0.148
GCCGAGGA | 0.197
AGGTGTCG | 0.0347
CGGGGGTA | 0.334
CATCCCCA | -0.109
CCTTCGAG | -0.0791
ATATTTTC | 0.0689
CCCGGCCA | 0.267
CGGAGCGA | 0.415
ACTCCTAG | -0.114
GTTCGGCA | 0.134
CCCCGGAC | 0.388
CTCAAAGA | -0.2
AGACCCAC | -0.00095
ATAACCTA | -0.148
AGAGCTAA | -0.171
ACTTTGCT | -0.141
GACCTCCA | 0.0669
TACAGTGA | -0.253
ACGAGTCG | -0.159
ATAGTCTA | -0.141
GCGCCGAA | 0.302
TTCCGGAA | 0.467
ACGCCGGA | 0.432

Sequence | PBM E-score
GCCAGAGC | -0.222
GGAACCAC | 0.0576
ACACCTGG | -0.243
CGCGACAA | 0.106
AGGCGGCG | 0.193
CCCGGAAA | 0.429
AAAGCTAT | -0.0422
ATACGGAA | 0.345
CCTTCGGA | 0.424
AATGTCCG | 0.458
GGCAGCGA | 0.0771
CCCTAGCG | -0.352
GCCGGTGA | 0.298
ATGCTACG | -0.0841
TCCCGGAA | 0.44
CGGCCGCA | 0.249
ATTCTCTA | -0.0579
CCCTTAGA | -0.393
CCTCCGGA | 0.467
CAATTCCG | 0.465
CGATTCCC | 0.226
GGATCTGA | 0.00665
CGTCTATC | 0.0841
AGACGGAG | 0.392
ATGCCGGC | 0.372

Sequence | PBM E-score
ATTTCCGC | 0.397
CAGGACCG | 0.0623
CCGGAACG | 0.411
CGAAGCGC | 0.197
AACTTAGG | -0.156
AGGATGTC | -0.0871
CCACTGAG | -0.208
CCGGGGCA | 0.293
CTGACATC | -0.0317
AATCCCCC | 0.0792
CGACGGAA | 0.339
CAGGAAAA | 0.00343
GCAGGATA | -0.221
ATCCAGTA | -0.111
GACGCACA | 0.146
CTGAACCC | -0.0929
GAGGGAAA | -0.26
AGCAAGAC | -0.0712
ACAGGCAA | -0.209
ATTCCGCA | 0.356
ATTCTCCG | 0.474
TACGGAAA | 0.3
AGGTCCCA | -0.224
CTGAGGTC | -0.297
CCTTGAAC | -0.189

Sequence | PBM E-score
AGGTAGCA | -0.197
CGGGCGGC | 0.31
CCGGTCCA | 0.21
ATACGATA | -0.118
CACTAAAG | -0.169
CGGATGTC | 0.4
CCGGTCCG | 0.45
ATAGACCG | 0.0141
GCGTCCGA | 0.292
TACCCGTA | -0.0475
ATCCGACC | 0.234
AGGAACAG | -0.279
CGGACCCC | 0.365
ACTAGCAA | -0.104
AGCGGAGG | 0.302
ACGCCCGG | 0.305
ACCAGTGC | -0.264
ACCGGATC | 0.354
CTTCAACC | -0.0749
TCTGCTCA | -0.298
CTACGGAC | 0.261
ACCGGGCA | 0.279
GGAGGTTA | 0.101
CTCGGACC | 0.365
